Measurements: ChEMBL document CHEMBL2218924, “A broad activity screen in support of a chemogenomic map for kinase signalling research and drug discovery” (Biochem J, 2013)

Tests used:
[1] = molecular target: T1, Mitogen-activated protein kinase 12 (Homo sapiens) (UniProt P53778); settings: at 1 µM
T1 sequence (whole entry): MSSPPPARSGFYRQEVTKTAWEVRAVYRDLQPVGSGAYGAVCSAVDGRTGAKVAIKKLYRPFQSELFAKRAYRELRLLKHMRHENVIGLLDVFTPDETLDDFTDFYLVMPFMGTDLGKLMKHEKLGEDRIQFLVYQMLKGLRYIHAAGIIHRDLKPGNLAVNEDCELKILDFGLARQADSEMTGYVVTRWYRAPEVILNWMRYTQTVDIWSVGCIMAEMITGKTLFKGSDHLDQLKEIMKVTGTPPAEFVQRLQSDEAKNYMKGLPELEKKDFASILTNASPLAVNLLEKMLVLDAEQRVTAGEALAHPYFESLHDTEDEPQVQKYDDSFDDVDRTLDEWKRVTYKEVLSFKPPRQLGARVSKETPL

[2] = molecular target: T1, Mitogen-activated protein kinase 12 (Homo sapiens); settings: at 10 µM
[3] = molecular target: T2, Serine/threonine-protein kinase Sgk3 (Homo sapiens) (UniProt Q96BR1); settings: at 1 µM
T2 sequence (whole entry): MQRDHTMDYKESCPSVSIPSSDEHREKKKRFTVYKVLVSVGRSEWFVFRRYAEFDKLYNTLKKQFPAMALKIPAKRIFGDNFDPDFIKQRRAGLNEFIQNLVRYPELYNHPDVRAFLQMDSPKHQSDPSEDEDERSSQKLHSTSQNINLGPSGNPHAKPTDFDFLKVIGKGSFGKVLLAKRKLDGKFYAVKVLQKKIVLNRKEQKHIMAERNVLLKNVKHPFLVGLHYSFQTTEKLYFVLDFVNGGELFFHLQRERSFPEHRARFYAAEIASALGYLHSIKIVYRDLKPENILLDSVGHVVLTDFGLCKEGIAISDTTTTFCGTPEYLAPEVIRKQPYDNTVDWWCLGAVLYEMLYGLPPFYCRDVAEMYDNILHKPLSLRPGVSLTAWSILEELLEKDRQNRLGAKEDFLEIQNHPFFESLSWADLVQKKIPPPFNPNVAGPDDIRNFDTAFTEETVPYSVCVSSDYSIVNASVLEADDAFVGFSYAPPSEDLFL

[4] = molecular target: T3, Serine/threonine-protein kinase Sgk1 (Homo sapiens) (UniProt O00141); settings: at 1 µM
T3 sequence (whole entry): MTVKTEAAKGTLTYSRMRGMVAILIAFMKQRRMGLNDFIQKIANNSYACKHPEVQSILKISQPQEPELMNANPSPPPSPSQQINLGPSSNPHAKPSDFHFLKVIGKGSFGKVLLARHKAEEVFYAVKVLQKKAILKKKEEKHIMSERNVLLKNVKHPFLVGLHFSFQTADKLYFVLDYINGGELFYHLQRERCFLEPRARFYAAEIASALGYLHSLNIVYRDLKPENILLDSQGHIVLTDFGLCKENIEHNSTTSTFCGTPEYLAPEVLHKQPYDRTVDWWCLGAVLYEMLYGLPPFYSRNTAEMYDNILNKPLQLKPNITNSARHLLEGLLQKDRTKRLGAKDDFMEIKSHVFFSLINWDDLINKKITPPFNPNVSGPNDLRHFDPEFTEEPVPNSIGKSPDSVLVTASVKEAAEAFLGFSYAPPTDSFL

[5] = molecular target: SRSF protein kinase 1 (Homo sapiens) (UniProt Q96SB4); settings: at 1 µM
[6] = molecular target: SRSF protein kinase 2 (Homo sapiens) (UniProt P78362); settings: at 1 µM
[7] = molecular target: SRSF protein kinase 2 (Homo sapiens) (UniProt P78362); settings: at 10 µM

Chain of SRSF protein kinase 2 (Homo sapiens) (P78362 whole entry, looked up): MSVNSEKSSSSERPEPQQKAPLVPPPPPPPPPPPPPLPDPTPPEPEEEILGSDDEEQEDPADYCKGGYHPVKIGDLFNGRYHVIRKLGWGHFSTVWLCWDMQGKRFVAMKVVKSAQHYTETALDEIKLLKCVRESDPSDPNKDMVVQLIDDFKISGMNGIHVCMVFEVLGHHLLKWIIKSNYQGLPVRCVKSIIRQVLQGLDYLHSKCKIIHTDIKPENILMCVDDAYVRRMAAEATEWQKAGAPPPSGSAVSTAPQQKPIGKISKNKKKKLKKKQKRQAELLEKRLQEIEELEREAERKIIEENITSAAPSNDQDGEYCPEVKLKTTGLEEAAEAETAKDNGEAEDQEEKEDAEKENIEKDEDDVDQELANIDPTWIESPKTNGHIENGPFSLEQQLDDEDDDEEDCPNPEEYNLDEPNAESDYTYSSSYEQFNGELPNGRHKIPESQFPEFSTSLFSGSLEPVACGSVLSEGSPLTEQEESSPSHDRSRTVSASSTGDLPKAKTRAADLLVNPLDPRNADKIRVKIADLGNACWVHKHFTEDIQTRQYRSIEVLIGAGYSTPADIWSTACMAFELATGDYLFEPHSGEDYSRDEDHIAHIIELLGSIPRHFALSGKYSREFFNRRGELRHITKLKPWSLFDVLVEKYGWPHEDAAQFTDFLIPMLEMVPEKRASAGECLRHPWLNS
Chain of SRSF protein kinase 1 (Homo sapiens) (Q96SB4 whole entry): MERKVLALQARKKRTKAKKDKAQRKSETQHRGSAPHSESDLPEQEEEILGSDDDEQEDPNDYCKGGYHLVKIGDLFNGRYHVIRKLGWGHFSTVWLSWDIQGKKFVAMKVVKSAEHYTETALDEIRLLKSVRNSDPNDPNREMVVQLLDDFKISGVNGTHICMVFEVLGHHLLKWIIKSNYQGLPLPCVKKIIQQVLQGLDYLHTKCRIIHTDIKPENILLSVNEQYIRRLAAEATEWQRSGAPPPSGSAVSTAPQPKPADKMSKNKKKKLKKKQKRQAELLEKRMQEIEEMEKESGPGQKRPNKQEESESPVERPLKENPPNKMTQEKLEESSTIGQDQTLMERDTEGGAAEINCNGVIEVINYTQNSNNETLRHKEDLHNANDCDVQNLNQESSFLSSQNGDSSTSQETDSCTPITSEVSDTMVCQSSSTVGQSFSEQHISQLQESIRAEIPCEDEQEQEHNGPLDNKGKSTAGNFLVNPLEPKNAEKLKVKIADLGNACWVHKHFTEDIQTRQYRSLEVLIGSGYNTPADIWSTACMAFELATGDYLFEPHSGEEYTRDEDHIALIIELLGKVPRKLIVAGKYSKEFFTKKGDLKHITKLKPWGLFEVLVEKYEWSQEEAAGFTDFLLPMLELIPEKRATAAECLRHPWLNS

O=C1NC(=O)c2c1c1c3ccccc3[nH]c1c1[nH]c3cc(Br)ccc3c21
residual activity [1]: 96% | residual activity [2]: 88% | residual activity [3]: 96%

Cc1cccc(-c2[nH]c(C(C)(C)C)nc2-c2ccc3c(c2)OCO3)n1
residual activity [1]: 104% | residual activity [2]: 100%

Cc1ccc(S(=O)(=O)/C=C/C#N)cc1
residual activity [1]: 92% | residual activity [2]: 92% | residual activity [3]: 103%

CN(C)CCCn1cc(C2=C(c3c[nH]c4ccccc34)C(=O)NC2=O)c2ccccc21
residual activity [1]: 125% | residual activity [2]: 131% | residual activity [3]: 101%

Cn1cnc2cc3c(Nc4cccc(Br)c4)ncnc3cc21
residual activity [1]: 104% | residual activity [2]: 89% | residual activity [3]: 107%

CCOC(=O)c1c(C)[nH]c(/C=C2\C(=O)Nc3ccccc32)c1C
residual activity [1]: 99% | residual activity [2]: 95%

Nc1nc(Nc2ccc(S(N)(=O)=O)cc2)nn1C(=S)Nc1c(F)cccc1F
residual activity [1]: 56% | residual activity [2]: 69% | residual activity [3]: 88%

CCC(=O)Nc1ccc2ncnc(Nc3cccc(Br)c3)c2c1
residual activity [1]: 101% | residual activity [2]: 93% | residual activity [3]: 105%

Nc1ncnc2c1c(-c1ccc(Oc3ccccc3)cc1)cn2C1CCCC1
residual activity [1]: 99% | residual activity [2]: 97% | residual activity [3]: 104%

O=C(Nc1cccc(Nc2nccc(Nc3cccc(C(F)(F)F)c3)n2)c1)C1CC1
residual activity [1]: 98% | residual activity [2]: 95% | residual activity [3]: 126%

COc1cc2ncnc(Nc3ccc(O)c(Br)c3)c2cc1OC
residual activity [1]: 98% | residual activity [2]: 97% | residual activity [3]: 99%

CCCCc1c(-c2ccc(OC)cc2)[nH]c2nccnc12
residual activity [1]: 103% | residual activity [2]: 112% | residual activity [3]: 100%

COc1ccc(S(=O)(=O)N(CCO)c2ccccc2CN(C)C/C=C/c2ccc(Cl)cc2)cc1
residual activity [1]: 99% | residual activity [2]: 95% | residual activity [3]: 98%

CO[C@H]1C[C@@H]2CC[C@@H](C)[C@@](O)(O2)C(=O)C(=O)N2CCCC[C@H]2C(=O)O[C@H]([C@H](C)C[C@@H]2CC[C@@H](O)[C@H](OC)C2)CC(=O)[C@H](C)/C=C(\C)[C@@H](O)[C@@H](OC)C(=O)[C@H](C)C[C@H](C)/C=C/C=C/C=C/1C
residual activity [1]: 95% | residual activity [2]: 94% | residual activity [3]: 112%

COc1ccc2c(c1)c(C1=C(c3c[nH]c4ccccc34)C(=O)NC1=O)cn2CCCN(C)C
residual activity [1]: 100% | residual activity [2]: 100% | residual activity [3]: 96%

O=C(c1ccccc1)c1ccc(N2CCOCC2)cc1O
residual activity [1]: 100% | residual activity [2]: 100% | residual activity [3]: 97%

CC(C)n1cnc2/c(=N/c3cccc(Cl)c3)nc(NCCO)[nH]c21
residual activity [1]: 96% | residual activity [2]: 99% | residual activity [3]: 107%

COc1ccc(OC)c2c(=S)c3ccccc3[nH]c12
residual activity [1]: 95% | residual activity [2]: 91% | residual activity [3]: 112%

CC#CC(=O)Nc1cc2c(Nc3ccc(F)c(Cl)c3)ncnc2cn1
residual activity [1]: 103% | residual activity [2]: 95% | residual activity [3]: 102%

O=C(Nc1cccc(Nc2cc(Nc3cccc(C(F)(F)F)c3)ncn2)c1)C1CC1
residual activity [1]: 94% | residual activity [2]: 92% | residual activity [3]: 96%

O=Nc1c(-c2c(O)[nH]c3ccccc23)[nH]c2ccccc12
residual activity [1]: 95% | residual activity [2]: 84% | residual activity [3]: 89%

N#C/C(=C(\N)Sc1ccc(N)cc1)c1ccccc1C(F)(F)F
residual activity [1]: 104% | residual activity [2]: 105% | residual activity [3]: 102%

Nc1ccc2ncnc(NCCc3ccc(Oc4ccccc4)cc3)c2c1
residual activity [1]: 107% | residual activity [2]: 108% | residual activity [3]: 109%

CC[n+]1c(/C=C/N(C)c2ccccc2)n(-c2ccccc2)c2ccc(-c3nc4ccccc4s3)cc21
residual activity [1]: 111% | residual activity [2]: 94% | residual activity [3]: 99%

O=C(O)c1ccc2c3c1cccc3c(=O)n1c3ccccc3nc21
residual activity [1]: 106% | residual activity [2]: 102% | residual activity [3]: 105%

Cn1sc(=O)n(Cc2ccccc2)c1=O
residual activity [1]: 90% | residual activity [2]: 97% | residual activity [3]: 99%

CN(C)c1ccc(/C=C2\C(=O)Nc3ccccc32)cc1
residual activity [1]: 113% | residual activity [2]: 83% | residual activity [3]: 106%

O=c1c2ccccc2[nH]c(=S)n1CCN1CCC(=C(c2ccc(F)cc2)c2ccc(F)cc2)CC1
residual activity [1]: 115% | residual activity [2]: 90% | residual activity [3]: 118%

COc1cc2ncnc(Nc3ccc(Oc4ccccc4)cc3)c2cc1OC
residual activity [1]: 108% | residual activity [2]: 101% | residual activity [3]: 110%

NC(=O)Nc1sc(-c2ccc(F)cc2)cc1C(N)=O
residual activity [1]: 90% | residual activity [2]: 82% | residual activity [3]: 93%

CCCC(=O)Oc1ccc2[nH]c(C(=O)c3cc4ccccc4[nH]3)cc2c1
residual activity [1]: 96% | residual activity [2]: 98% | residual activity [3]: 94%

NC(=O)c1ccc2[nH]c(-c3ccc(Oc4ccc(Cl)cc4)cc3)nc2c1
residual activity [1]: 93% | residual activity [2]: 92% | residual activity [3]: 107%

Cn1nc2c3c(cccc31)C(=O)c1ccccc1-2
residual activity [1]: 99% | residual activity [2]: 96% | residual activity [3]: 79%

COc1cc2ncnc(N3CCN(C(=O)Nc4ccc(Oc5ccccc5)cc4)CC3)c2cc1OC
residual activity [1]: 93% | residual activity [2]: 99% | residual activity [3]: 104%

O=C1NC(=O)/C(=C\c2ccc3nccnc3c2)S1
residual activity [1]: 100% | residual activity [2]: 61% | residual activity [3]: 114%

Cc1ccc(NC2=CC(=O)c3sc(C)nc3C2=O)cc1
residual activity [1]: 87% | residual activity [2]: 102% | residual activity [3]: 96%

CCN(CC)CCCCN1c2ccccc2Oc2ccc(Cl)cc21
residual activity [1]: 131% | residual activity [2]: 100% | residual activity [3]: 107%

O=C1NC(=O)c2c1c1c3ccccc3n3c1c1c2c2ccccc2n1C1CCC3O1
residual activity [4]: 53% | residual activity [5]: 92%

COc1ccc2c(c[n+](C)c3c4cc5c(cc4ccc23)OCO5)c1OC
residual activity [6]: 96% | residual activity [7]: 96%
